# “And” between values parts separate entries of the source, which are not always exact repeats. Equal values may be shown once. This is part of a sample that, as a whole, favours compounds with a hit. Of some 83,000 tested, about 20% had one in any assay.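 In brief: 96-well plates, 48 h treatment, single concentration, percent growth endpoint.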 A number with no mark means an inactive call. The source made the active and inactive calls. Rule for the calls: active = growth percent below 10; inactive = the rest.
# Test system: SNB-19 CNS
# Experiment: NCI-60 one-dose screen, 48 h (100 = growth as untreated, 0 = no growth, -100 = all killed)
# Conditions: 10 µM unless noted
row,Structure (SMILES),growth
1,CCc1ccccc1-c1nc(CN[C@@H]2C[C@@H]3C[C@H]([C@H]2C)C3(C)C)c(C)o1,-81.7% (active)
2,Cc1ccccc1Nc1nnc(-c2c[nH]c3ccccc23)o1,41%
3,Cc1ccc(/C=C/C(=O)c2ccc(S(=O)(=O)NCCNc3nc(N(C)C)nc(N4CCOCC4)n3)cc2)cc1,79.1%
4,COC(=O)c1c(C(=O)OC)c2ccc3c4ccccc4ccc3n2c1C(=O)C(C)Br (centres undefined),52.1%
5,COc1cc(CNC(=O)C[C@H](C)CCC=C(C)C)ccc1OCc1cn(-c2ccc(Cl)cc2Cl)nn1,50%
6,Cc1cc(C(NC(=O)C2CC3(CC(Nc4cccc5c4C(=O)N(C4CCC(=O)NC4=O)C5=O)C3)C2)c2ccc3c(c2)OC(F)(F)O3)c(O)c2ncccc12 (centres undefined),7.79% (active)
7,O=C(CSc1nnc(-c2ccc(-c3nc4ccc(Cl)cc4[nH]3)cc2)o1)Nc1ccc(Br)cc1,-17.5% (active)
8,COc1ccc(-c2nc3ccccc3n2CC(=O)N=Nc2c(O)[nH]c3ccc(OC)cc23)cc1,95.1%
9,Nc1cccc(-n2c(COc3ccc(I)cc3)nc3ccccc32)c1,93.5% and 98.6%
10,COC(=O)c1cc(C(=O)C(Br)Br)n2c1ccc1c3ccccc3ccc12,58.6%
11,O=C(NN1C(=O)/C(=C/C=C/c2ccc([N+](=O)[O-])o2)SC1=S)c1ccc([N+](=O)[O-])cc1,-100% (active)
12,Cc1ccc2nc(NC(=O)Nc3cccc(Cl)c3)sc2c1,103%
13,O=C1/C(=C/c2cccc3c2OCO3)Cc2c(F)cc(Br)cc21,103%
14,CC(C)(C)C(=O)C1CC(C#N)=C2C=Cc3c(ccc4ccccc34)N21 (centres undefined),60.1%
15,Cc1ccc(C(=O)Nc2cc(-c3ccncc3)cc(C(F)(F)F)c2)cc1C#Cc1cnc2cccnn12,92.9%
16,CCOc1ccc(-c2cc(-c3cc(C(C)C)c(O)cc3C)nn2-c2ccc(S(N)(=O)=O)cc2)cc1,49%
17,N#Cc1ccc(C(=O)CSc2nc3c(c(Nc4ccc(S(N)(=O)=O)cc4)n2)CCC3)cc1,-13.3% (active)

row,Structure (SMILES),growth
1,COc1ccc2c(c1)C(Sc1ccc(Cl)cc1)c1c(nc(N)c(C#N)c1N)O2 (centres undefined),65.1%
2,Fc1ccccc1CNc1nc(SCCN2CCOCC2)nc2c1cnn2CC(Cl)c1ccc(Br)cc1 (centres undefined),52.6%
3,COc1ccc(-c2nnc3c(/C=C/c4ccc(Br)cc4)nc4ccccc4n23)cc1,86.3%
4,Cc1nn(-c2ccccc2)c2ncn(CC(=O)N/N=C/c3ccccc3O)c(=O)c12,57.1%
5,CCOC(=O)c1ccc(NC(=S)NC(=O)c2cccc(NC(=O)c3ccc(C)cc3)c2)cc1,49.4%
6,COc1cc(/C=C/C(=O)c2cnn(-c3cc(=O)[nH]c4ccc(Cl)cc34)c2C)cc(OC)c1OC,-68.9% (active)
7,Cc1[nH]nc2ccc3nc(-c4cnn(CCO)c4)c4c(c3c12)CCCC4,74.4%
8,CCC1(OC(=O)c2ccccc2SSCCOC(=O)CCCCC2SCC3NC(=O)NC32)C(=O)OCc2c1cc1n(c2=O)Cc2cc3ccccc3nc2-1 (centres undefined),36.7%
9,CN(C)c1nc(NCCNS(=O)(=O)c2ccc(C(=O)/C=C/c3ccc(Cl)cc3)cc2)nc(N2CCOCC2)n1,60%
10,C[C@@H]1CN(c2ccc3ncc(C#Cc4cncc(C(=O)Nc5ccc(CN6CCN(C)CC6)c(C(F)(F)F)c5)c4)n3n2)C[C@@H](C)O1,-99.8% (active)
11,O=C1Nc2ccccc2/C1=C\c1ccc(OCC(=O)c2ccc(Br)cc2)cc1,79.6%
12,COc1ccc(NC(=O)NN2C(=O)c3ccccc3N(C)C2c2ccc(OC)cc2)cc1 (centres undefined),94%
13,COc1ccc2c(c1)N=c1c-2cc2c(O)[nH]c(=S)n2c1=O,59.8%
14,CCC(=O)c1c2c(c3ccc4c5ccccc5ccc4n13)C(=O)c1ccccc1C2=O,66.7%
15,CC1=C(C(=O)Nc2ccccc2)C(c2cccc(Cl)c2Cl)n2c(nc3ccccc32)N1 (centres undefined),67.5%
16,COc1cc(/C=N/NC(=O)c2ccc(OCc3nc4ccc(C)cc4[nH]3)cc2)cc(OC)c1OC,66.2%
17,Cc1ccc(C2CC(c3ccc(NC(=S)Nc4ccccc4)cc3)=NN2c2ccc(S(N)(=O)=O)cc2)cc1 (centres undefined),23.1%

# From PubChem BioAssay (NCI)
